In PubChem BioAssay:
“And” between values parts separate entries of the source, which are not always exact repeats. Equal values may be shown once. The source made the active and inactive calls.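 The calls were made as follows, unless noted: active = z-score of at least 1.8 in each of two replicates, scored against plate mean and spread of sample wells; inactive = the rest.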

What was measured:
[1] = stimulators of nuclear beta-catenin in C2C12, primary screen, imaging, WNT3A-conditioned medium, mouse C2C12, NPC library (AID 1117326; in the data active = nuclear beta-catenin stimulation mostly above about 4.2%, no sharp cut-off; inactive = mostly below about 10%); details: stronger effect = higher value
[2] = stimulators of insulin release from INS-1E, primary screen, cell-based, 5 mM glucose, NPC library (AID 1117329;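 active = compound raises insulin release from rat beta cells at 5 mM glucose, no numeric limit stated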); details: rat INS-1E insulin secretion, at 10 µM, stronger effect = higher value
[3] = growth inhibition of GSK3B-pretreated HCT116 cells – cell-based, CellTiter-Glo, 0.2 to 20 µM (AID 1117336;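 active = compounds lowering colon cancer cell viability after pretreatment blocking the GSK3B kinase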); details: HCT116 viability after GSK3B inhibitor, at 20 µM, stronger effect = higher value
[4] = inhibition of endothelial tube formation, primary screen, imaging, VEGF stimulated, CD31 staining, tube area, NPC library (AID 1117340;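 active = compound that reduces growth-factor-driven endothelial tube area in a mixed cell culture, no cutoff stated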); details: VEGF-stimulated ADSC/ECFC co-culture, at 10 µM, stronger effect = higher value
[5] = glucagon-like peptide 1 release enhancers, primary assay, NCI-H716 cell line, NPC library (AID 1117341;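 active = compound raises GLP1 secretion from the human gut endocrine cells, with no numeric limit stated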); details: NCI-H716 cells, at 10 µM, stronger effect = higher value
[6] = HCT116 colon cancer cell growth inhibition, primary screen, CellTiter-Glo luminescence, NPC library (AID 1117342;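 active = compounds that lower survival of HCT116 colon cancer cells in the luminescence readout, no numeric limit stated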); details: at 20 µM (top of the series)
[7] = CellTiter-Glo luminescent readout of SW480 viability loss, NPC library primary (AID 1117343;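 active = compounds that lower viability of the colon cancer cells in the luminescence readout, with no numeric limit stated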); details: CellTiter-Glo luminescence; at 20 µM (top of the series)
[8] = decreased DLD-1 cellular survival, CellTiter-Glo luminescent readout, NPC compound collection, primary HTS (AID 1117346;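 active = compounds that lower survival of DLD-1 colon cancer cells in the luminescence readout, no cutoff given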); details: DLD-1 viability, CellTiter-Glo luminescence; at 20 µM (top of the series)
[9] = differential killing of epithelial or mesenchymal cells, primary screen, imaging, PC-3E GFP, TEM4-18 mCherry, co-culture (AID 1345086;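 active = compounds killing one labelled cell type while sparing the other, by normalised counts and ratio limits, not self-fluorescent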;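 as to all read-outs here: cells exposed to compound for 72 h before imaging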;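 as to red/green cell ratio (normalised): normalised mesenchymal count divided by normalised epithelial count so high means epithelial killing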); details: imaging cell counts, at 1 µM; for red/green cell ratio (normalised): actives lie on both sides
[10] = system: Aerobactin synthetase IucA (Klebsiella pneumoniae hvKP1); assay: Biochemical IucA enzyme inhibition primary screen of the Spectrum library (AID 1346200; call rule not given here;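 also: 100% = wells without compound and 0% = wells lacking enzyme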); details: malachite green pyrophosphate, A620, at 8 µM, stronger effect = lower value
[11] = sensitizers of A549 cells to miR-34 induction, primary screen, imaging, A549 dox-inducible miR-34, nuclei and caspase counts (AID 1347080;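 active = compounds whose cell count with miR-34 switched on is under 0.7 times the count with it off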); details: A549 miR-34 inducible, Hoechst nuclei count, 48 h
[12] = target: NAD(+) hydrolase SARM1 (Homo sapiens) (UniProt Q6SZW1); assay: SARM1 TIR NADase inhibitors, cell lysate, NAD-Glo luminescence (AID 1508614;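 active = compound whose remaining NAD level is above about 45 nM, limit read from the data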;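 also: higher remaining NAD means stronger inhibition of SARM1 NADase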); details: SAM-TIR HEK293T lysate NADase, at 1 µM, stronger effect = higher value
[13] = viability rescue of complex I mutant cybrids, primary screen, cell-based, galactose medium, ATP luminescence (AID 1645843); details: complex I mutant cybrid cells, 72 h, stronger effect = higher value;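 also: positive z means more ATP and so rescue of galactose-driven cybrid death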
[14] = survival rescue of mitochondrial mutant cells in low glucose, primary screen, MELAS cybrids, Rieske KO mouse fibroblasts, CellTiter-Glo (AID 1508586;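 active = mean z-score across replicates of 1.96 or higher in either the MELAS or the Rieske mutant cell line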;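 also: z relative to plate mean and SD of compound and empty wells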)
[15] = target: Mitogen-activated protein kinase 7 (Homo sapiens) (UniProt Q13164); assay: ERK5 transactivation activators in reporter cells, primary screen, cell-based, HTS (AID 1508626;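 active = luciferase signal above three times the same-plate solvent-only control wells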;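 also: luciferase driven by Gal4-ERK5 fusion binding five Gal4 sites before minimal TATA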); details: HeLa Gal4-ERK5 transactivation, 18 h, at 5 µM, stronger effect = higher value
[16] = liver-stage malaria parasite growth inhibition, primary screen, cell-based, HepG2, luciferase luminescence, HepG2 viability (AID 624349; in the data active = parasite load remaining mostly below about 12%, no sharp cut-off; inactive = mostly above about 10%;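 also: 100% = mean of DMSO negative control wells on the same plate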); details: P. berghei liver stage in HepG2, luciferase luminescence, concentration not given here; parasite load remaining: stronger effect = lower value; viability: measured here: HepG2 viability without parasites
[17] = target: 6-phosphogluconate dehydrogenase, decarboxylating (Homo sapiens) (UniProt P52209); assay: 6PGD enzyme inhibitors, primary screen, biochemical, human, recombinant enzyme, NADPH absorbance (AID 1159550;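 active = at least 20% inhibition of 6-phosphogluconate dehydrogenase activity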); details: recombinant 6PGD, NADPH absorbance 341 nm; at 10 µM; stronger effect = higher value
[18] = counts scaled to control wells, 1 = unselective
[19] = measured here: epithelial PC-3E GFP cell survival
[20] = measured here: mesenchymal TEM4-18 mCherry cell survival
[21] = measured here: total cells without miR-34 induction
[22] = MELAS cybrid survival, CellTiter-Glo 48 h, stronger effect = higher value
[23] = Rieske KO mouse fibroblast survival, CellTiter-Glo 72 h
[24] = measured here: relative caspase fold change +Dox/-Dox
[25] = measured here: total cells with miR-34 induction, stronger effect = lower value

Chain of Mitogen-activated protein kinase 7 (Homo sapiens) (Q13164 whole entry, looked up, the tested form may be a part): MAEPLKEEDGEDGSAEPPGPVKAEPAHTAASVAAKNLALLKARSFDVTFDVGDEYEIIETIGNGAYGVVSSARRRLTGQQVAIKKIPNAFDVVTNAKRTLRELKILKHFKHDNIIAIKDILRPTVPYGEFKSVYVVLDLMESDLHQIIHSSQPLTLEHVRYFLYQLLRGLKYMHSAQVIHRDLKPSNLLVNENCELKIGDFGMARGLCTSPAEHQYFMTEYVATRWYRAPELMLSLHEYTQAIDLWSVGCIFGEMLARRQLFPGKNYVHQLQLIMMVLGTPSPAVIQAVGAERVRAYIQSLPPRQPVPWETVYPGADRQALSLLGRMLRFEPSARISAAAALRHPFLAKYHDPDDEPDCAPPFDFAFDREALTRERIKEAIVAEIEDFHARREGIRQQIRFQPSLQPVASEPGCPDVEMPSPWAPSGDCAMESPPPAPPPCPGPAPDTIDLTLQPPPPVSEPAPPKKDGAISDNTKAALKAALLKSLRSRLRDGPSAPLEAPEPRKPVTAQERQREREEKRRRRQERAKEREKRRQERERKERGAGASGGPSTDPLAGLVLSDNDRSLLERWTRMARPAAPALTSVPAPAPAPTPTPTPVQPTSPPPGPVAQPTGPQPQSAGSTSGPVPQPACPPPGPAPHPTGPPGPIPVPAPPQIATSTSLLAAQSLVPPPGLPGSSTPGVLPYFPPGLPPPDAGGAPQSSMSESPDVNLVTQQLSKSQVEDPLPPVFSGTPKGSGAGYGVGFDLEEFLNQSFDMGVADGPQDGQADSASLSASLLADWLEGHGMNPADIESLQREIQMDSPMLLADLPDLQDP
Chain of NAD(+) hydrolase SARM1 (Homo sapiens) (Q6SZW1 whole entry, looked up): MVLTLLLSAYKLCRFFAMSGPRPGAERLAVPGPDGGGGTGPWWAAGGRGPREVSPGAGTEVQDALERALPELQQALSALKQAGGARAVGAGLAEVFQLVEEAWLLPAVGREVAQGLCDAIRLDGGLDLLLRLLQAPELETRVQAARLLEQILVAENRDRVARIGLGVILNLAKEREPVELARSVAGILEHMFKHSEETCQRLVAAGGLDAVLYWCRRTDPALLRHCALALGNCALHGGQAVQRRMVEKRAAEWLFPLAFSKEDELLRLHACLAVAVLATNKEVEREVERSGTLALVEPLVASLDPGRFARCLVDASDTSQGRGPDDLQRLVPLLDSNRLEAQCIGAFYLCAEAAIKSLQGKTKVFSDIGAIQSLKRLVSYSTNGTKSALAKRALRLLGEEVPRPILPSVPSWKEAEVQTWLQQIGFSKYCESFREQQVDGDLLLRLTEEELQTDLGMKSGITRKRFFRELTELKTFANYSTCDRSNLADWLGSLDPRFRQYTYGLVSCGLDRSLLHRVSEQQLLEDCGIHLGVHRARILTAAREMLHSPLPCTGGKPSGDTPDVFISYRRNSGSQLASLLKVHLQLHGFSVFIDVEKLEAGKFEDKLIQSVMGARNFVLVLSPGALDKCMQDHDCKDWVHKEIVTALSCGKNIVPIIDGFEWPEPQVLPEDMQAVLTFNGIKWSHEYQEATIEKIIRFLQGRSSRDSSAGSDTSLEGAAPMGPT
Chain of 6-phosphogluconate dehydrogenase, decarboxylating (Homo sapiens) (P52209 whole entry, looked up): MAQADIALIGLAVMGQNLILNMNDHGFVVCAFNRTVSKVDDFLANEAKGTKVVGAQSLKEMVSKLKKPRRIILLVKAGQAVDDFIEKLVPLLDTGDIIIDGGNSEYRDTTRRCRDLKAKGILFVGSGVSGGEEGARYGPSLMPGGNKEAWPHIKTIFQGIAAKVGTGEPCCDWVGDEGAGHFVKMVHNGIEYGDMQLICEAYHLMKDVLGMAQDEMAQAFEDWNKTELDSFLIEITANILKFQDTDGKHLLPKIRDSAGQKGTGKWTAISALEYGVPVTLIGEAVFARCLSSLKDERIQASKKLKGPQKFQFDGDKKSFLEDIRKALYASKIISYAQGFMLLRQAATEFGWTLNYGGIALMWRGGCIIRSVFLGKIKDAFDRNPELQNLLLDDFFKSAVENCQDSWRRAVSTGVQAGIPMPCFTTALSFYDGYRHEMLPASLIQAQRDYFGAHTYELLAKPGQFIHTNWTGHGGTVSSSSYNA

NN=C(N)N
0.98 and 1.14: normalised cell number [9, 20]
10500 and 9550 and 9270: cell count [11, 21]
6.5%: nuclear beta-catenin stimulation ([1]; stimulation, at 2 µM)
inactive: nuclear beta-catenin stimulation ([1]; at 10 µM) 0.8% | insulin secretion stimulation [2] 1.9% | viability decrease [3] -34.7% | tube area decrease [4] -0.5% | GLP1 secretion stimulation [5] -3.5% | inhibition of viability [6] 0.63% | viability decrease (inhibition) [7] 20.2% | viability decrease (inhibition) [8] -6% | red/green cell ratio (normalised) [9, 18] 0.96 and 0.91 | activity remaining [10] 107% | remaining NAD [12] 10 nM | z-score [13] 0.575 and 0.155 and 0.34
1.02 and 1.25: normalised cell number [9, 19]

CC(C)c1cccc(C(C)C)c1O
active: viability decrease [3] 83.9% | inhibition of viability [6] 88.2% | viability decrease (inhibition) [7] 102% | viability decrease (inhibition) [8] 100%
1.17: normalised cell number [9, 19] | normalised cell number [9, 20]
inactive: nuclear beta-catenin stimulation ([1]; at 10 µM) 1.6% | insulin secretion stimulation [2] 0.6% | tube area decrease [4] 31% | GLP1 secretion stimulation [5] -1.8% | red/green cell ratio (normalised) [9] 1.01 | activity remaining [10] 114% | z-score [14, 22] 0.836 and -0.252 | remaining NAD [12] 10 nM | luciferase signal [15] 40 AU | z-score [13] 0.08 and -0.35 and 0.505
2.2%: nuclear beta-catenin stimulation ([1]; stimulation, at 2 µM)
-0.371 and -1.34: z-score [14, 23]

CN1C(=O)CN=C(c2ccccc2)c2cc([N+](=O)[O-])ccc21
1.19: fold change [11, 24]
9610: cell count [11, 21]
9100: cell count [11, 25]
inactive: parasite load remaining [16] 83.1% | nuclear beta-catenin stimulation ([1]; at 10 µM) 0.5% | insulin secretion stimulation [2] -0.2% | viability decrease [3] -4.25% | tube area decrease [4] -18.8% | GLP1 secretion stimulation [5] 3.3% | inhibition of viability [6] -16.9% | viability decrease (inhibition) [7] 18.1% | viability decrease (inhibition) [8] 1.05% | fold change ([11]; stronger effect = lower value) 0.947 | z-score [13] 0.65
0.9%: nuclear beta-catenin stimulation ([1]; stimulation, at 2 µM)
68.8%: viability [16]

CN[C@@H](C)[C@H](O)c1ccccc1
inactive: nuclear beta-catenin stimulation ([1]; at 10 µM) 1.4% | insulin secretion stimulation [2] 0% | viability decrease [3] -2.5% | tube area decrease [4] -1.6% | GLP1 secretion stimulation [5] 0.8% | inhibition of viability [6] -12.5% | viability decrease (inhibition) [7] 5.5% | viability decrease (inhibition) [8] -4.6% | inhibition [17] 16.5%
0.6%: nuclear beta-catenin stimulation ([1]; stimulation, at 2 µM)

CC1Sc2c(C(=O)O)c(=O)c3cc(F)c(N4CCNCC4)cc3n21 (configuration not stated)
active: inhibition of viability [6] 50.6%
1: normalised cell number [9, 19]
2.5%: nuclear beta-catenin stimulation ([1]; stimulation, at 2 µM)
inactive: nuclear beta-catenin stimulation ([1]; at 10 µM) -0.2% | insulin secretion stimulation [2] 1.4% | viability decrease [3] 43.4% | tube area decrease [4] -8.5% | GLP1 secretion stimulation [5] 2.3% | viability decrease (inhibition) [7] 40.9% | viability decrease (inhibition) [8] 40.8% | red/green cell ratio (normalised) [9, 18] 1.16
1.16: normalised cell number [9, 20]

O=P1(NCCCl)OCCCN1CCCl (configuration not stated)
0.8%: nuclear beta-catenin stimulation ([1]; stimulation, at 2 µM)
inactive: parasite load remaining [16] 91% and 76.7% and 18.8% | nuclear beta-catenin stimulation ([1]; at 10 µM) 1.1% | insulin secretion stimulation [2] 2.9% | viability decrease [3] -25.5% | tube area decrease [4] 9.8% | GLP1 secretion stimulation [5] -0.1% | inhibition of viability [6] 7.23% | viability decrease (inhibition) [7] -16.8% | viability decrease (inhibition) [8] -5.2% | red/green cell ratio (normalised) [9] 1.03 | activity remaining [10] 114% | z-score [14, 22] -0.402 and 0.719 and 0.667 | remaining NAD [12] 10 nM | luciferase signal [15] 44 AU | z-score [13] 0.08
1.08: normalised cell number [9, 19]
-0.0632 and -0.341 and -0.186: z-score [14, 23]
1.11: normalised cell number [9, 20]
94% and 95.7% and 66%: viability [16]

c1ccc2c(c1)OCC(C1=NCCN1)O2 (configuration not stated)
-0.433 and -0.198: z-score [14, 23]
inactive: parasite load remaining [16] 48.2% and 42.6% | nuclear beta-catenin stimulation ([1]; at 10 µM) 5.9% | insulin secretion stimulation [2] 2.3% | viability decrease [3] 14.1% | tube area decrease [4] -4.8% | GLP1 secretion stimulation [5] 0.1% | inhibition of viability [6] 17.5% | viability decrease (inhibition) [7] 33.2% | viability decrease (inhibition) [8] -3.9% | red/green cell ratio (normalised) [9] 0.85 | z-score [14, 22] 0.698 and 0.759 | remaining NAD [12] 10 nM | z-score [13] -1 and -0.91 and -1.57
1.03: normalised cell number [9, 20]
92.9% and 100%: viability [16]
-1.4%: nuclear beta-catenin stimulation ([1]; stimulation, at 2 µM)
1.22: normalised cell number [9, 19]

c1ccc(N2CCNCC2)cc1
0.95: normalised cell number [9, 19]
1.12: normalised cell number [9, 20]
inactive: nuclear beta-catenin stimulation ([1]; at 10 µM) 0.1% | insulin secretion stimulation [2] 3.1% | viability decrease [3] 3.7% | tube area decrease [4] -2.6% | GLP1 secretion stimulation [5] -0.5% | inhibition of viability [6] 10.5% | viability decrease (inhibition) [7] 0.3% | viability decrease (inhibition) [8] -5.9% | red/green cell ratio (normalised) [9] 1.17
-0.6%: nuclear beta-catenin stimulation ([1]; stimulation, at 2 µM)

CNCC(O)c1ccc(O)cc1 (configuration not stated)
-0.247 and -0.0924 and -0.396: z-score [14, 23]
inactive: parasite load remaining [16] 81.5% and 59.8% | nuclear beta-catenin stimulation ([1]; at 10 µM) -0.1% | insulin secretion stimulation [2] 0.25% | viability decrease [3] 14.7% | tube area decrease [4] -15.1% | GLP1 secretion stimulation [5] 0.1% | inhibition of viability [6] -4% | viability decrease (inhibition) [7] -14.6% | viability decrease (inhibition) [8] -3.7% | red/green cell ratio (normalised) [9] 1.1 | z-score [14, 22] -0.35 and -0.388 and -0.264 | remaining NAD [12] 10 nM | z-score [13] 0.82 and 0.285
69.8% and 68.9%: viability [16]
0.92: normalised cell number [9, 20]
0.84: normalised cell number [9, 19]
-2.7%: nuclear beta-catenin stimulation ([1]; stimulation, at 2 µM)

CN1CCN(C(=O)O[C@H]2c3nccnc3C(=O)N2c2ccc(Cl)cn2)CC1
1.01 and 4.25: fold change [11, 24]
0.91: normalised cell number [9, 20]
9050 and 10100: cell count [11, 25]
-0.8%: nuclear beta-catenin stimulation ([1]; stimulation, at 2 µM)
9590 and 10300: cell count [11, 21]
93.7%: viability [16]
1.07: normalised cell number [9, 19]
inactive: parasite load remaining [16] 62.4% | nuclear beta-catenin stimulation ([1]; at 10 µM) -0.9% | insulin secretion stimulation [2] 2.3% | viability decrease [3] 2.2% | tube area decrease [4] -7.8% | GLP1 secretion stimulation [5] -0.8% | inhibition of viability [6] -1.1% | viability decrease (inhibition) [7] 5.5% | viability decrease (inhibition) [8] -2.6% | red/green cell ratio (normalised) [9] 0.85 | activity remaining [10] 110% | fold change ([11]; stronger effect = lower value) 0.943 and 0.981 | remaining NAD [12] 10 nM | luciferase signal [15] 40 AU | z-score [13] 0.52
